Drawing on PubChem BioAssay (NCI), this text covers growth inhibition for 37 molecules.

A short description of assay [1]: NCI Yeast Anticancer Drug Screen. Data for the rad50 strain (AID 155).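 Further: 0% = growth of vehicle-only cultures of the same strain.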 The note with it: S. cerevisiae rad50 strain growth inhibition; at 50.0 µM; active compounds read high. The procedure, abridged: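 Compounds were tested on a yeast strain with an engineered DNA damage repair alteration; the reported value is growth inhibition normalised to vehicle treatment.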
Assay [2] in a line: NCI Yeast Anticancer Drug Screen. Data for the mec2-1 strain (AID 157). The note with it: S. cerevisiae mec2-1 strain, at 50.0 µM, active compounds read high. In outline:
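Each compound was tested on mec2-1 yeast, a strain altered in DNA damage repair or cell cycle control. Growth inhibition is reported relative to vehicle.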

Assay [3] is described as follows: NCI Yeast Anticancer Drug Screen. Data for the sgs1 mgt1 strain (AID 161).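 Further: 0% = growth of cultures given vehicle only.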 The note with it: S. cerevisiae sgs1 mgt1 strain, at 50.0 µM, active compounds read high. The procedure, abridged: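 Test agents were incubated with a DNA-repair-mutant yeast strain. Growth was then read and compared against vehicle-treated controls.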
Assay [4] is described as follows: NCI Yeast Anticancer Drug Screen. Data for the cln2 rad14 strain (AID 165).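 Further: 0% = growth equal to vehicle treated cultures.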 The note with it: S. cerevisiae cln2 rad14 strain, at 50.0 µM, active compounds read high. The procedure, abridged: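 Test compounds were added to cln2 rad14 yeast cultures; inhibition of growth was then determined by comparison with vehicle treatment.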
Assay [5] is described as follows: NCI Yeast Anticancer Drug Screen. Data for the bub3 strain (AID 167). The note with it: S. cerevisiae bub3 mutant strain, at 50.0 µM, active compounds read high. The procedure, abridged: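 Growth of a checkpoint-deficient yeast mutant is measured after compound exposure. Values represent inhibition relative to vehicle.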
Assay [6] can be described thus: NCI Yeast Anticancer Drug Screen. Data for the mlh1 rad18 strain (AID 175). The following applies: S. cerevisiae mlh1 rad18 strain growth inhibition; at 50.0 µM; active compounds read high. In outline:
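Inhibition values reflect reduced growth of mutant yeast versus vehicle-treated controls following compound exposure; the mutations affect DNA damage repair.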

The panel holds about 79,000 compounds, 15% with a hit somewhere; the sample as a whole holds those more often. Values without a mark were called inactive. Active and inactive are the calls of the source. No stated cut-off is given here; in the data, active means growth inhibition above about 70%; inactive means the rest.

In the case of `CC(N)(C(=O)O)c1ccccc1` (configuration not stated), the growth inhibition in assay [1] is -2.45%; in assay [2] it was -2.45%; in assay [3], 18.6%; in assay [4] it was -25.2%; in assay [5] it was -13.9%; in assay [6], -21.4%.

Regarding `CCCn1cnc2c(NN=O)ncnc21`, the growth inhibition in assay [1] was -42%; in assay [2], -13.2%; in assay [3], -51.6%; in assay [4] it was -23.2%; in assay [5], -9.35%; in assay [6], -45.5%.

Regarding `CCOC(=O)/C(C(C)=O)=C1\C(=O)c2ccccc2-c2ccccc21`, the growth inhibition was 21.6% in assay [1]; 3.5% in assay [2]; 2.8% in assay [3]; -19.2% in assay [4]; 12.9% in assay [5]; 12.5% in assay [6].

For the molecule `C[C@@H]1C[C@@H]2C(=O)N(c3ccccc3)C(=O)[C@@H]2c2[nH]c3ccc(Br)cc3c21`, the growth inhibition in assay [1] is 0.2%; in assay [2] it was -12.6%; in assay [3], 15.8%; in assay [4], 0.25%; in assay [5], -7.95%; in assay [6] it was -20.1%.

`CC(C)N1C(=O)c2ccccc2C1=O`: the growth inhibition in assay [1] is 26.8%; in assay [2], 22.1%; in assay [3] it was 14.7%; in assay [4], 19.8%; in assay [5] it was 15.1%; in assay [6] it was 14.3%.

Take `CCOC(=O)CC/C(=N/Nc1ccc(Cl)cc1[N+](=O)[O-])C(=O)OCC`: the growth inhibition in assay [1] is 11.7%; in assay [2], -39.9%; in assay [3] it was -31.9%; in assay [4], -7.6%; in assay [5], -24.6%; in assay [6] it was -0.4%.

In the case of `Cc1nc(N)sc1C`, the growth inhibition in assay [1] is 12.7%; in assay [2] it was -26.9%; in assay [3], 16.6%; in assay [4] it was 7.7%; in assay [5] it was 25.6%; in assay [6] it was 26.2%.

On to `O=C1NC(=O)c2ccc(S)c3cccc1c23`, for which the growth inhibition is 0.5% in assay [1]; 0% in assay [2]; -2.35% in assay [3]; -41.1% in assay [4]; 3.35% in assay [5]; -8.05% in assay [6].

In the case of `CC(=O)c1c[nH]c(=O)c2cc3c(cc12)OCO3`, the growth inhibition in assay [1] was -42.8%; in assay [2], -14.1%; in assay [3], -7.85%; in assay [4], -10.4%; in assay [5] it was 12.8%; in assay [6] it was -8.3%.

In the case of `COc1cc2c[n+]3c4c(cccc4c2cc1OC)CC3`, the growth inhibition in assay [1] was 5.75%; in assay [2], 0.55%; in assay [3], 1.15%; in assay [4], -2.7%; in assay [5], 3.2%; in assay [6], -13.7%.

Consider `CC(=O)N=C1N(/C=C2\C(=O)Oc3ccccc3C2=O)C(=O)/C(=C/c2ccc(OC(C)=O)cc2)N1C`, for which the growth inhibition in assay [1] is -9.55%; in assay [2], -17%; in assay [3], -14.9%; in assay [4], 12.9%; in assay [5] it was 1.05%; in assay [6], 0.75%.

As for `O=C(O)c1ncnn1-c1ccccc1`, the growth inhibition in assay [1] is 4.7%; in assay [2] it was 18.9%; in assay [3] it was 17.4%; in assay [4], -5.95%; in assay [5] it was 18.8%; in assay [6] it was 1.55%.

As to `CC1(C)C2CC3C(=CCC4C(=O)C5CC=C6C(CC7CC6C7(C)C)C5C(=O)C43)C1C2` (configuration not stated), the growth inhibition in assay [1] is 23.6%; in assay [2], -6.1%; in assay [3], 14%; in assay [4], -20%; in assay [5] it was -5.2%; in assay [6] it was -1.65%.

With `O=C(NCCN1CCCC1)Nc1ccccc1`, the growth inhibition is -3.2% in assay [1]; -20.2% in assay [2]; -17.2% in assay [3]; -47.7% in assay [4]; 2.3% in assay [5]; 8.45% in assay [6].

`[O-]c1c[n+](-c2ccc3c(c2)OCO3)no1`: the growth inhibition in assay [1] was 3.2%; in assay [2], -3.25%; in assay [3], -0.25%; in assay [4], -16.4%; in assay [5], 7.3%; in assay [6], 13.7%.

With `Cc1ccc(NC(=S)NC(=O)c2cccc([N+](=O)[O-])c2)cc1C`, the growth inhibition in assay [1] is 1.8%; in assay [2], 15.5%; in assay [3], 14.5%; in assay [4], -26.7%; in assay [5], 0.6%; in assay [6] it was 11.7%.

Take `O=C(NCC(F)(F)C(F)(F)C(F)(F)C(F)(F)C(F)(F)C(F)(F)C(F)(F)F)Oc1ccccc1`: the growth inhibition was 39.2% in assay [1]; 3.3% in assay [2]; 26.7% in assay [3]; 9.45% in assay [4]; -2.05% in assay [5]; 3.35% in assay [6].

In the case of `O=C1C(=O)N(c2cc(Cl)ccc2Cl)C(=O)C(=O)C1c1nc2ccccc2s1`, the growth inhibition in assay [1] was -7.8%; in assay [2], 18.6%; in assay [3], 0.3%; in assay [4] it was -18.8%; in assay [5] it was 9.4%; in assay [6] it was -19.4%.

On to `O=C(NNC(=O)c1cccc2ccccc12)c1cccc(Cl)c1`, for which the growth inhibition in assay [1] was 3.5%; in assay [2], -41.5%; in assay [3], -6.9%; in assay [4] it was 4.05%; in assay [5] it was -4.05%; in assay [6], -13.9%.

For the molecule `COC(=O)C1OC1c1ccncc1` (configuration not stated), the growth inhibition is 19.1% in assay [1]; 6.15% in assay [2]; 32.3% in assay [3]; 5.3% in assay [4]; 0.1% in assay [5]; 5.5% in assay [6].

For `OC1(c2ccccc2)c2ccccc2NC2=NCCN21` (configuration not stated), the growth inhibition in assay [1] is -14.7%; in assay [2] it was -12.4%; in assay [3] it was -10.7%; in assay [4], -10.5%; in assay [5], -45.9%; in assay [6], -16.9%.

As for `O=C(O)c1ccc2c(c1)C(=O)c1c(c(O)c3ccccc3c1O)C2=O`, the growth inhibition is 9.25% in assay [1]; 6.25% in assay [2]; 9.6% in assay [3]; -11.7% in assay [4]; 12.3% in assay [5]; -8.55% in assay [6].

As for `O=C(O)c1cnccn1`, the growth inhibition in assay [1] was 18.8%; in assay [2], 4.3%; in assay [3] it was 16.9%; in assay [4] it was 12.6%; in assay [5] it was 1.2%; in assay [6], 17.9%.

As for `CC1OC(OCC2OC(Oc3c(-c4ccc(O)cc4)oc4cc(O)cc(O)c4c3=O)C(OC3OC(C)C(O)C(O)C3O)C(O)C2O)C(O)C(O)C1O` (configuration not stated), the growth inhibition is -13.7% in assay [1]; -21.2% in assay [2]; -2.2% in assay [3]; 2.75% in assay [4]; -2.9% in assay [5]; 5.6% in assay [6].

Consider `OCc1ccc(-c2ccccc2)cc1`, for which the growth inhibition in assay [1] is 4.4%; in assay [2], -14.6%; in assay [3], 4.6%; in assay [4] it was 8%; in assay [5], 3.7%; in assay [6], 28.8%.

For `CCOC(=O)/C(O)=C(/C=N\C(=S)Nc1ccccc1Cl)C(=O)OCC`, the growth inhibition in assay [1] is -44%; in assay [2], -55.3%; in assay [3], -28.4%; in assay [4], 5.35%; in assay [5], -26.2%; in assay [6], -41.4%.

Consider `C/C=C/c1cc(C=O)cc(OC)c1O`, for which the growth inhibition in assay [1] is 0.15%; in assay [2] it was -8.1%; in assay [3], -5.4%; in assay [4], -10.6%; in assay [5] it was -4.4%; in assay [6], 5.75%.

Regarding `O=C1C2C3CC4C5CC(C1C53)C42` (configuration not stated), the growth inhibition in assay [1] is 4.85%; in assay [2] it was -7.45%; in assay [3] it was 3.35%; in assay [4] it was 5.05%; in assay [5], -5.4%; in assay [6], 1.7%.

As to `Cc1ccc(C)c(N=C2NC(=O)C(CC(=O)Nc3ccc(Cl)cc3Cl)S2)c1` (configuration not stated), the growth inhibition in assay [1] is -7.5%; in assay [2], 2.75%; in assay [3], -9.65%; in assay [4], 24.7%; in assay [5], -10.9%; in assay [6], -32.6%.

Take `CCC(=O)Oc1ccc(C(C)(C)CC(C)(C)C)cc1`: the growth inhibition in assay [1] was 32.2%; in assay [2], -8.85%; in assay [3], 34%; in assay [4], -7.05%; in assay [5], 6.05%; in assay [6] it was 51.7%.

As to `CC(=O)OC(c1ccccc1)C1(c2ccccc2)OCCO1` (configuration not stated), the growth inhibition is -9.2% in assay [1]; 7.5% in assay [2]; 5.75% in assay [3]; -33% in assay [4]; 1.4% in assay [5]; 17.1% in assay [6].

In the case of `Cc1cccc(NC(=O)COc2ccc(Cl)cc2C)c1`, the growth inhibition in assay [1] is 8.35%; in assay [2], 4.4%; in assay [3], 9.55%; in assay [4] it was 39.5%; in assay [5], 0.4%; in assay [6], -0.2%.

Consider `Oc1ccc(-c2nc(-c3ccccc3)c(-c3ccccc3)[nH]2)cc1`, for which the growth inhibition is -23.1% in assay [1]; -14.9% in assay [2]; -1.1% in assay [3]; -46.3% in assay [4]; -8.3% in assay [5]; 4.05% in assay [6].

For `C=C1C(=O)O[C@H]2[C@H]1CC(=O)/C(C)=C\CC[C@@]1(C)O[C@@H]21`, the growth inhibition was 29.2% in assay [1]; 59.4% in assay [2]; 63.4% in assay [3]; 35.5% in assay [4]; 64.8% in assay [5]; 43.1% in assay [6].

With `Cc1nc(N)c2c(ncn2C2OC(CO)C(O)C2O)n1` (configuration not stated), the growth inhibition in assay [1] was 9.35%; in assay [2], 1.85%; in assay [3] it was -5.3%; in assay [4], -8.8%; in assay [5], -9.15%; in assay [6], 14.6%.

`COc1ccc2c(c1)CC/C2=N/O`: the growth inhibition was -10.7% in assay [1]; 3.05% in assay [2]; -4.5% in assay [3]; -21.3% in assay [4]; -22.8% in assay [5]; 2.1% in assay [6].

Regarding `Cc1ccc(S(=O)(=O)N/N=C2\CC[C@H]3[C@@H]4CC=C5C[C@@H](O)CC[C@]5(C)[C@H]4CC[C@]23C)cc1`, the growth inhibition was 95.3% (active) in assay [1]; 95.3% (active) in assay [2]; 76.3% (active) in assay [3]; 97% (active) in assay [4]; 90.6% (active) in assay [5]; 96% (active) in assay [6].
